The whole screen tested about 190,000 compounds, of which about 810 (0.43%) were called active. No stated cut-off is given here; in the data, active means inhibition above about 50%; inactive means the rest. Only a selection was taken, and actives are over-represented in it overall.
target: Mannose-6-phosphate isomerase (Homo sapiens) (UniProt P34949); assay: MPI enzyme activity inhibition – biochemical, fluorescence intensity, coupled assay, primary screen (AID 1209); settings: purified PMI enzyme, at 20 µM, hits give high values;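 further: plate controls were DMSO vehicle for no effect and wells lacking substrate for full effect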
Sequence (P34949 whole entry, looked up): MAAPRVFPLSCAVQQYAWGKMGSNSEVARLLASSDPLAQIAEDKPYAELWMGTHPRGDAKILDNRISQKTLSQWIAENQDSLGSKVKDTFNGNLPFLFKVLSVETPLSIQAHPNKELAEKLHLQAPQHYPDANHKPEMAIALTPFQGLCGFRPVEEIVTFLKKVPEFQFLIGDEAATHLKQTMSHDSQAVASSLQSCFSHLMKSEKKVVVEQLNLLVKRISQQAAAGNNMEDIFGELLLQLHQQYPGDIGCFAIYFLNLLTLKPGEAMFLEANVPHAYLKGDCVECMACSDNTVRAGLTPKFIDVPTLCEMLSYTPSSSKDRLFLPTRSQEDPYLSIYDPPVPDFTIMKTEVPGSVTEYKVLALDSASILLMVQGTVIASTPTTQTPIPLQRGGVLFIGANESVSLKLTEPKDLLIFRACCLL

inhibition, inactive:
COc1ccc(/C=N/NC(=S)Nc2ccccc2[N+](=O)[O-])cc1O 9%
CC1CCN(c2ccc(NC(=O)Cc3ccccc3)cc2)CC1 13.5%
CCCCc1nc(Cl)c(C#N)c2c1CSC(C)(C)C2 13.1%
CCOC(=O)c1c(C)oc2c1c(C(c1cccnc1)N1CCN(C)CC1)c(O)c1ccccc12 (centres undefined) 35.1%
CCOc1ccc(CNc2ccc(CNc3ncn[nH]3)cc2)cc1 9.7%
Oc1ccc(/C=N\Nc2cc(N3CCOCC3)nc(N3CCOCC3)n2)c(O)c1 32.2%
C=CCn1c(C)cc(C(=O)Cn2nc(C(=O)O)c3ccccc3c2=O)c1C 0.5%
COc1ccc(S(=O)(=O)N2CCCC(C(=O)NCc3ccccn3)C2)cc1 (centres undefined) 14%
CCOc1ccc(CONS(=O)(=O)c2ccc(NC(C)=O)cc2)cc1Cl 16.3%
CCOC(=O)C(C)n1cnc2c(nnn2-c2ccc(OC)cc2)c1=O (centres undefined) -2.7%
O=C(Nc1ccc(S(=O)(=O)N2CCOCC2)cc1)c1ccc2c(c1)S(=O)(=O)c1ccccc1C2=O -4.6%
CCOc1ccc(NC(=S)Nc2ccc3nsnc3c2)cc1 46.4%
CC1=CC(=O)C=C(C)C1=NOC(=O)/C=C\c1ccccc1 17.8%
O=C(COC(=O)[C@@H]1CCCN1S(=O)(=O)c1ccccc1F)Nc1ccc(OC(F)F)cc1 9.6%
Oc1cccc(NC(=S)Nc2cccnc2)c1 14.8%
O=C(Nc1ccccc1NS(=O)(=O)c1ccc(F)cc1)C1CCCC1 -1.7%
COc1cc(C(=O)O/N=C2/C=CC(=O)C(C)=C2C)cc(OC)c1OC 35.6%
CCOC(=O)c1sc(NC(=O)c2ccc(Br)o2)cc1C 11.7%
Cc1nn(C)c(C(=O)N/N=C/c2ccc(C(F)(F)F)cc2)c1[N+](=O)[O-] 1.6%
Cn1ccnc1SCC(=O)c1c[nH]c2ccccc12 4.5%
O=C(O[C@@H]1OC2COC(=O)c3cc(O)c(O)c(O)c3-c3c(cc(O)c(O)c3O)C(=O)O[C@@H]([C@H]1O)[C@@H]2O)c1cc(O)c(O)c(O)c1 49.1%
O=C(CC(SCCO)c1ccc(F)cc1)c1ccco1 (centres undefined) 4.8%
COc1ccc(/C=N/NC(=O)c2nn(-c3ccc(C)c(C)c3)c(=O)c3ccccc23)cc1 13.2%
COC(=O)c1cc(-c2ccccc2)n[nH]1 7.7%
O=C(Cc1csc(N2CCOCC2)n1)N/N=C/c1ccc(Cl)cc1Cl 4.7%
Cc1noc(C)c1C(=O)OCC(=O)NC1CC1 1.3%
Cc1cc(NC(=O)c2cc(-c3ccccc3)on2)n(-c2ccccc2)n1 0.3%
COc1ccc(CC(=O)NCc2ccc3c(c2)cc(C)n3C)cc1OC 6.1%
Cc1ccc(S(=O)(=O)O/N=C2\CCCc3ccccc32)cc1 9.6%
CCOC(=O)c1nnc(-c2ccc(C)cc2)nc1Oc1ccccc1Cl 13.7%
c1ccc(C2=Nn3c(nnc3-c3n[nH]c4c3CCC4)SC2)cc1 8%
CN(C)c1cccc(C(=O)NCC2CCCO2)c1 (centres undefined) 9.2%
N#Cc1cnn2ccc(-c3ccc4c(c3)CCC4)nc12 0.4%
Cc1cc(OC(C)C(N)=O)nc(-c2ccccc2)n1 (centres undefined) -14.2%
N#CCc1c(C#N)c(N)nc(N2CCCC(O)C2)c1C#N (centres undefined) 10%
CCC(OC(=O)c1cccs1)C(=O)NC1CCCCC1 (centres undefined) 3.4%
CCN(C(=O)CSc1nnc(Cn2nnc3ccccc32)o1)c1nc(C)cs1 9.1%
CCOC(=O)COc1ccc2c(C#N)c3ccccn3c2c1 41.4%
COc1cccc(N2CCN(c3c4c(nc5ncnn35)CCC4)CC2)c1 -1.8%
CCCCn1c(SCC(=O)NCc2cccs2)nc2c1c(=O)n(C)c(=O)n2C 9%
Oc1ccc(Br)cc1C=Nc1ccc2c3c(cccc13)CC2 38.4%
COc1ccc2nc(/N=C\N(C)C)sc2c1 7%
COc1ccc(N2C(=O)CSCC2=O)cc1OC 1.2%

inhibition, active:
COC(=O)c1ccc(Sc2ccc(C)cc2)c(N)c1 55%
O=C(CCCN1C(=O)/C(=C/c2ccccc2)SC1=S)Nc1ccc(O)cc1 73%
CCOc1cc(C(=S)N2CCOCC2)ccc1O 66.8%
O=[N+]([O-])c1ccc(N/N=C/c2ccc(O)c(O)c2O)c(S(=O)(=O)N2CCOCC2)c1 82.3%
Cc1ccc(-c2nnc(-c3ccc(NC(=O)c4ccco4)cc3)o2)cc1 75.9%
Cc1ccc(-c2nc(N)s[n+]2-c2ccccc2)cc1 106%
